# This is a sample that favours compounds with a hit; in the whole collection about 11% have one here.
# JMJD2A Tudor = inhibitors of human JMJD2A Tudor domain. O75164. AlphaScreen JMJD2A-Tudor / H3K4me3 peptide binding. Potency, µM (top dose mostly 114 µM), without a hit: top-dose activity change, negative = inhibition, hits mostly inhibitors. 390,000 tested, 4.4% active; note: potency is the fitted concentration of half-maximal effect; % is set by controls: 0 for no effect and ±100 for the full control effect; nearly all actives have a fitted effect of over 50% in size
# BAZ2B block = blocks human BAZ2B | Q9UIF8 | AlphaScreen BAZ2B-H3K14Ac peptide displacement | Potency, µM (doses to about 114 µM), for inactives: top-dose activity change, negative = inhibition, usual class: inhibitors | 360,000 tested, 4.4% active | AID 504333; note: potency is the fitted concentration of half-maximal effect; % is set by controls: 0 for no effect and ±100 for the full control effect; nearly all actives have a fitted effect of over 60% in size
#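 In this displacement format the biotinylated H3(5-23) peptide acetylated at Lys14 serves as ligand at 50 nM, with BAZ2B at 50 nM in PBS pH 7.4 containing 0.01% Tween-20. Donor and acceptor beads are 10 ug/mL final.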
# G9a inh = G9a (human) methyltransferase inhibition; 350,000 tested, 8.8% active; Potency, µM (top dose mostly 102 µM), for the others: at the highest dose activity, negative = inhibition, actives largely listed as inhibitors; G9a H3K9 monomethylation, AlphaScreen, 2 h; Q96KQ7; AID 504332; note: potency is the fitted concentration of half-maximal effect; % is set by controls: 0 for no effect and ±100 for the full control effect; nearly all actives have a fitted effect of over 75% in size
# Target sequence (Q96KQ7 913-1193 limits assumed): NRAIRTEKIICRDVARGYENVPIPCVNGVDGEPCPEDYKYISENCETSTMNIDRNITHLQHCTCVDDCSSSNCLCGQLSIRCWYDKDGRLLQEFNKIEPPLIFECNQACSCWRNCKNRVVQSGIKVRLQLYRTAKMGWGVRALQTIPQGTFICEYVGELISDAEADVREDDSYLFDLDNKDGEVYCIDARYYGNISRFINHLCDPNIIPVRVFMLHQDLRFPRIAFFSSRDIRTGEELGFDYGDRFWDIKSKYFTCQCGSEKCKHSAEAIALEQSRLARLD
#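 Enzyme 20 nM + cpd, 15 min RT; add b-H3K9 pep 500 nM / SAM 20 uM; 2 h RT; anti-H3K9me1 Ab 0.5 ug/mL + SA donor / anti-rabbit acceptor beads 20 ug/mL each, 10 min; AlphaScreen read.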
# PI5P4Ka inh = PI5P4K alpha (human) kinase inhibition. AID 652105. max response, %. 330,000 tested, 1.2% active. P48426. PI5P4Kalpha enzyme, ADP-Glo luminescence, 60 min; hits give low values; active = max response of -50% or lower; inconclusive = between -30% and -50%; inactive = -30% or higher; note: value at the top dose of about 77 µM; % is set by controls: 0 for no effect and ±100 for the full control effect
#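 Controls without substrate or without enzyme flank wells where PI5P4Kalpha converts substrate using 5 microM ATP (final). Incubation lasts 60 minutes at room temperature; ADP formed is read by ADP-Glo luminescence.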
# HP1b binding inh = blocks HP1-beta chromodomain binding to methylated histone tails. P83916. AlphaScreen HP1-beta / biotin-H3K9me3 peptide binding. Potency, µM (series often up to 114 µM), without a hit: at the top dose activity change, negative = inhibition, actives largely listed as inhibitors. 390,000 tested, 0.56% active. AID 540317; note: potency is the fitted concentration of half-maximal effect; nearly all actives have a fitted effect of over 70% in size
# Target sequence (P83916 whole entry, looked up): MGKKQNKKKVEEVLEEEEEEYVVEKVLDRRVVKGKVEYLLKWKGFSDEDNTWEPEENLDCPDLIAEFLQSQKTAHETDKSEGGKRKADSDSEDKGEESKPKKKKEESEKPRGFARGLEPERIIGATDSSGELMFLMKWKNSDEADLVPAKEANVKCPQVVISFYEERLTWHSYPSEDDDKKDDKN
#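 AlphaScreen: HP1-beta (50 nM) preformed 30 min with biotin-H3(1-18)K9me3 peptide (50 nM) in PBS pH 7.4, 0.01% Tween-20. Compound added for 30 min at RT, then streptavidin donor/nickel chelate acceptor beads (10 ug/mL) for 30 min.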
# L3MBTL1 block = L3MBTL1 (human) inhibition | Q9Y468 | AlphaScreen L3MBTL1–H3K9me1 peptide binding | Potency, µM (top dose mostly 57.1 µM), for inactives: at the top dose activity, negative = inhibition, actives largely listed as inhibitors | 230,000 tested, 0.66% active; note: potency is the fitted concentration of half-maximal effect; % is set by controls: 0 for no effect and ±100 for the full control effect; nearly all actives have a fitted effect of over 60% in size
#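 L3MBTL1 50 nM + b-AHA-H3(1-15)K9me1 75 nM, 30 min RT; compound added, 30 min RT; streptavidin donor/Ni-chelate acceptor beads 10 ug/mL each final, 30 min RT dark; AlphaScreen read.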
# * = called active by the depositor; ? = inconclusive; / = no result given; [ ] = remark or other dose. Unless noted, calls come from the whole dose curve; as a rule, active = well fitted inhibition curve with a large enough effect; inconclusive = small, poorly fitted or top-dose-only effect; inactive = no such curve, though single readings can be large or run the other way.
SMILES,JMJD2A Tudor,BAZ2B block,G9a inh,PI5P4Ka inh,HP1b binding inh,L3MBTL1 block
Cc1cc(C)cc(NC(=O)C2CCN(C(=O)[C@@H]3Cc4ccccc4CN3)CC2)c1,22µM*,?,50µM*,-26,30%,/
COc1cc(Cl)c(NC(=O)CCS(=O)(=O)c2cc3c(cc2Cl)NC(=O)CO3)c(OC)c1,5%,-2%,7%[59 µM],/,43%,/
COc1ccc(-n2c(=O)cnc3cnc(OC)nc32)cc1,/,/,4%[0.501 µM],/,/,/
Cc1cc(C)n2ncc(C(=O)NCC(C)C)c2n1,1%,/,/,/,/,/
O=C(OCC(=O)N1CCCC1)c1ccccc1OCc1ccccc1,15%,4%,-35%,-5,51%,-19%
CCOc1ccc(Cn2c(O)cc(=O)[nH]c2=O)cc1,-19%,-3%,?,-30,42%,-16%
CC(=O)Nc1ccc(SCC(CC(C)C)N2CCN(CCc3ccccc3)CCC2=O)cc1 (centres undefined),-28%,/,/,/,24%,/
CC(Sc1nnc(-c2ccc(O)cc2)o1)C(=O)Nc1cccc2ccccc12 (centres undefined),-19%[57.1 µM],-30%,13µM*,-11,-4%,/
CC(C)(C)n1cnc2cc(NCc3cccs3)ccc21,-30%,-36%,-2%[59 µM],0,-5%,/
N#CC1=C(Nc2ccccc2Cl)SC(c2ccccc2O)NC1=O (centres undefined),?,-2%,14%[2.33 µM],?,4%,60%
Cc1ccc(/C=C2\S/C(=N/S(=O)(=O)c3cccs3)NC2=O)cc1,-13%,-26%,-8%[59 µM],-59*,7%,-7%
Cc1nn(-c2ccccc2)c(Cl)c1C1C(C#N)=C(N)Oc2c1c(C)nn2-c1ccccc1 (centres undefined),?,?,/,-10,-5%,-13%
O=C(NCC(=O)N1CCCCCCC1)c1cccc([N+](=O)[O-])c1,-9%,-7%,1.3µM*,2,8%,3%
CC1Oc2ccccc2OC1(O)c1ccccn1 (centres undefined),50µM*,-24%,20µM*,-2,41%,9%
C=CC[n+]1c(C)csc1Nc1cccc(Br)c1,?,/,32µM*,27,?,-18%
Cc1cc(C)c(S(=O)(=O)N2CCN(Cc3ccc4c(c3)OCO4)CC2)cc1C,-21%,-9%,-7%[59 µM],/,1%,/
Cc1ccc(/C=N/n2c(-c3cccnc3)n[nH]c2=S)o1,5µM*,?,28µM*,-4,40%,-19%
COC(=O)c1ccc(C(=O)OCCCc2nc3ccc(N)cc3[nH]2)cc1,-28%,-11%,-7%[59 µM],-8,7%,-2%
O=C(O)CC(NCc1ccco1)C(=O)Nc1cccc(O)c1 (centres undefined),3.2µM*,-37%,50µM*,-5,-3%,/
Cc1cc(-c2n[nH]c(=S)n2/N=C/c2ccccc2[N+](=O)[O-])n[nH]1,3.5µM*,?,0.4µM*,-15,?,6%
COc1cccc(CNC(=O)c2cccc(NC(=O)c3nsc4ccccc34)c2)c1,-13%,8%,1%[59 µM],/,17%[57 µM],/
O=C(Nn1cnnc1)c1cc(-c2ccccn2)nc2ccccc12,-12%,-32%,-33%[12.7 µM],-12,35%,/
COc1ccc(NC(=O)C2CCN(S(=O)(=O)c3c(C)noc3/C=C/c3cccs3)CC2)cc1Cl,-20%,/,3%[59 µM],/,30%,/
CC(C)NC(=O)c1ccc(CSc2nc3ccncc3n2Cc2cccc(F)c2)cc1,1%,0%,-29%[59 µM],/,40%,/
O=C(/C=C/c1cccs1)Nc1ccc(N2CCOCC2)c(S(=O)(=O)Nc2cc(Cl)ccc2Cl)c1,-20%,-27%,56µM*,1,4%,-4%
SMILES,JMJD2A Tudor,BAZ2B block,G9a inh,PI5P4Ka inh,HP1b binding inh,L3MBTL1 block
COc1ccc(C2=Nc3ccccc3N(C(=O)c3cnccn3)C2C(=O)NC2CCCC2)cc1 (centres undefined),/,/,/,-3,/,/
COC(=O)c1c(C)oc2ccc(N(C(=O)c3ccncc3)S(=O)(=O)c3ccc(Br)cc3)cc12,?,-21%,-37%[59 µM],/,54%,/
O=C(O)c1cccc2c1-c1ccc(Cl)cc1C2=O,-15%,/,/,3,38%,/
CC1Cc2ccccc2N1C(=O)c1cccnc1 (centres undefined),-2%,4%,50µM*,/,19%,-2%
CC(=O)NNc1nc(-c2ccccc2)cs1,?,-35%,?,-10,11%,/
Oc1ccc(C(=S)N2CCCCC2)cc1,-15%,0%,45µM*,-16,-21%,/
Clc1cccc(CN2CCN(Cc3ccco3)CC2)c1,1.8µM*,18µM*,7.9µM*,5,20µM*,/
CCOc1ccc(NC(=O)CSc2ncn[nH]2)cc1,-14%,0%,?,1,33%,/
CCc1ccc(-c2nc(CS(=O)CC(=O)NCc3ccccc3)c(C)o2)cc1 (centres undefined),-12%,-15%,28µM*,-14,23%,/
O=c1cc(CN2CCN(S(=O)(=O)c3ccccc3[N+](=O)[O-])CC2)nc2sccn12,-7%,/,40µM*,2,45%,1%
CCOC(=O)N1CCN(S(=O)(=O)c2ccc(C(=O)Nc3nnc(C4CC4)o3)cc2)CC1,50µM*,22µM*,17%[59 µM],-1,51%,8%
COc1cc(/C=C2\SC(=S)N(CCCCC(=O)O)C2=O)ccc1OS(=O)(=O)c1ccc(C)cc1,50µM*,35µM*,?,6,?,-26%
COc1ccc(C)cc1NC(=O)C(c1ccccc1)N1CCNC(=O)C1 (centres undefined),/,-9%,50µM*,/,/,4%
C=CCSC1=C(C#N)C(c2ccc(C(C)C)cc2)CC(=O)N1 (centres undefined),-29%,-4%,45µM*,-4,0%,/
COc1ccccc1-n1cnnc1SCC(=O)c1c[nH]c2ccccc12,-30%,-15%,8%[59 µM],-56*,-12%,2%
C=CCn1c(O)c(CN2CCOCC2)c(C)c(C#N)c1=O,-14%,-39%,50µM*,1,21%,-1%
COCC(C)n1c(C)cc(C(=O)Cn2nc(C(=O)O)c3ccccc3c2=O)c1C (centres undefined),-34%,-32%,45µM*,-11,-17%,-18%

# Compound activity as filed in PubChem BioAssay.
